Laboratory results from PubChem BioAssay AID652115 (Broad Institute, 2013).
Where “and” joins values, the source holds several entries; their conditions need not be identical. Equal values may be shown once. Out of some 330,000 compounds screened, about 3,800 (1.2%) were called active. This is one part of a sample in which actives are shown more often than they occur. Cut-off read from the data, not from the text of the source: active = inhibition above about 15%; inconclusive = no clear call, values can overlap the other calls; inactive = below that.

biological target: NAD-dependent protein deacylase sirtuin-5, mitochondrial (Homo sapiens) (UniProt Q9NXA8); assay: SIRT5 desuccinylase inhibitors, primary screen, biochemical, fluorescence imaging, single point, set 5 (AID 652115); details: Purified SirT5, succinyl-peptide AMC, trypsin-coupled fluorescence; at 15 µM; stronger effect = higher value
Sequence (Q9NXA8 whole entry, looked up): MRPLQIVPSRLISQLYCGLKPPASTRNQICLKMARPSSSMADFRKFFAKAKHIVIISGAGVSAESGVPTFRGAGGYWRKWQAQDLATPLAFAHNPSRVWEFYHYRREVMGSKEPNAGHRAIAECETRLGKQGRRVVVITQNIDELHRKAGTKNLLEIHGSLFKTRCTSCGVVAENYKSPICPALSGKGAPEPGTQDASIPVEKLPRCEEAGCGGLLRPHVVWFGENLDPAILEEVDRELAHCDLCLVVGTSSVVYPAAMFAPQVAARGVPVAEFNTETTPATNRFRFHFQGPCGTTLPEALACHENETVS

inhibition, active:
COC(=O)c1ccc(CSc2nnc(N)s2)o1 16%
COc1ccc(S(=O)(=O)Nc2ccc3c(c2)C(=O)N([C@@H](C)CO)C[C@@H](C)[C@H](CN(C)Cc2ccc(C(F)(F)F)cc2)OCCCC[C@@H](C)O3)cc1 16.7%
COc1ccc(CN(C)C[C@H]2Oc3c(NS(=O)(=O)c4ccccc4)cccc3C(=O)N([C@@H](C)CO)C[C@H]2C)cc1 26.9%
O=C(NC(c1ccc(Cl)cc1)c1cnccn1)C1CCN(Cc2ccc(Cl)cc2)CC1 (stereo not given) 18.2%
Cc1ccc(NC(=O)C2CC(=O)N(c3ccc4c(c3)OCCO4)C2)cc1S(=O)(=O)N1CCCCCC1 (stereo not given) 15.7%
Cc1cc(/C=N/Nc2ccc([N+](=O)[O-])cn2)c(C)n1-c1cccc(C(=O)O)c1 17.7%
COc1ccccc1S(=O)(=O)N(C)C[C@H]1Oc2cc(C#CCC3CCCC3)ccc2S(=O)(=O)N([C@@H](C)CO)C[C@H]1C 16.1%
CCOC(=O)c1c(-c2ccccc2)oc2ccc(OCC(N)=O)cc12 22.2%
COc1ccccc1OCC(=O)OCc1cc(-c2ccco2)on1 18.8%
O=C(C[C@@H]1CC[C@@H]2[C@H](COC[C@H](O)CN2Cc2cccc(C(F)(F)F)c2)O1)NCc1ccc(F)cc1 16.6%
C[C@H](CO)N1C[C@H](C)[C@@H](CN(C)C(=O)NC2CCCCC2)Oc2c(NC(=O)Nc3ccc(F)cc3)cccc2C1=O 103%
COc1ccc2c3c(n(C)c2c1)[C@@H](CO)N(C(=O)Nc1cccc(F)c1)CC31CCN(Cc2nccs2)CC1 35.6%

inhibition, inactive:
CN1C(=O)c2cc(NC(=O)C3CCOCC3)ccc2OC[C@H]2O[C@@H](CC(=O)NCC3CCCCC3)CC[C@@H]21 12.7%
OC[C@@H]1CN(Cc2cccs2)C[C@H](n2cnc3c(NC4CCCC4)ncnc32)O1 5.79%
O=C(C1CCCCC1)N1C[C@@H]2N[C@H](C1)C2c1ccc(-c2cccc(F)c2)cc1 (stereo not given in full) 1.22% and 3.71%
COc1ccc2c3c(n(C)c2c1)[C@@H](CO)NCC31CCN(CC2CCCC2)CC1 -0.874%
C[C@@H]1CN([C@@H](C)CO)C(=O)c2cc(NS(C)(=O)=O)ccc2O[C@@H](C)CCCCO[C@@H]1CN(C)C(=O)c1ccccc1 0.623%
C[C@H](CO)N1C[C@H](C)[C@H](CN(C)C(=O)CCC(F)(F)F)OCCCC[C@H](C)Oc2ccc(NS(=O)(=O)c3ccc(F)cc3)cc2C1=O 6.37%
O=C(C[C@H]1C[C@@H]2c3cc(NC(=O)CC4CC4)ccc3O[C@@H]2[C@H](CO)O1)NCc1ccccn1 -3.34%
C[C@@H]1CCCCO[C@@H](CN(C)Cc2ccc3c(c2)OCO3)[C@@H](C)CN([C@@H](C)CO)C(=O)c2cc(NC(=O)Nc3ccccc3)ccc2O1 0.341%
O=C(C[C@H]1C=C[C@H](NC(=O)Nc2ccccc2F)[C@@H](CO)O1)NCc1ccc(Cl)cc1 -6.94%
CO[C@@H]1CN(C)C(=O)c2ccc(NC(=O)Nc3ccccc3)cc2OC[C@H](C)N(C(=O)CC2CC2)C[C@@H]1C 6.27%
CCCc1nnc(NC(=O)CCC(=O)N2CCN(S(=O)(=O)c3ccc(OC)cc3)CC2)s1 1.56%
NC(=O)c1ccc(Nc2ccc3nonc3c2[N+](=O)[O-])cc1 2.49%
CN1CCN(C(=O)C[C@H]2CC[C@@H](NC(=O)c3ccc4c(c3)OCO4)[C@H](CO)O2)CC1 1.96%
COc1ccc(S(=O)(=O)N2CCCCC2)cc1NC(=O)C1CC(=O)N(c2ccc3c(c2)OCCO3)C1 (stereo not given) -0.216%
CCC(=O)N1C[C@@H](C)[C@H](OC)CN(C)C(=O)c2cc(NC(=O)NC3CCCC3)ccc2OC[C@H]1C 3.98%
Cc1scc(C(=O)NNC(=S)NCc2ccccc2)c1C -0.205%
C[C@H]1CN([C@@H](C)CO)C(=O)c2cc(C#CC3CCCC3)cnc2O[C@@H]1CN(C)C(=O)Cc1ccccn1 0.934%
Cc1ccc(C(=O)OCC(=O)N2CCCCCC2)cc1S(=O)(=O)N1CCOCC1 1.4%
CC(C)CN(C(=O)c1cccc(S(=O)(=O)N2CCCCC2)c1)C1CCS(=O)(=O)C1 (stereo not given) -1.89%
CCNC(=O)C[C@@H]1CC[C@@H]2[C@H](COc3ccc(NS(=O)(=O)c4ccccc4C)cc3C(=O)N2C)O1 -4.85%
COc1ccc2c3c(n(C)c2c1)[C@@H](CO)N(C(=O)CN1CCOCC1)CC31CCN(C(=O)C2CC2)CC1 -4.96%
CCC(=O)Nc1ccc2c(c1)C(=O)N(C)[C@H]1CC[C@H](CC(=O)NCC3CCCCC3)O[C@H]1CO2 -3.85%
Cc1ccc(S(=O)(=O)N[C@@H]2CC[C@@H](CC(=O)O)O[C@@H]2CO)cc1 1%
CCCN1[C@H](C(=O)NC2Cc3ccccc3C2)[C@@H](CO)[C@@H]2Cn3c(cccc3=O)[C@@H]21 2.03%
COc1ccc2c3c(n(C)c2c1)[C@H](CO)N(C(C)=O)CC31CN(C(=O)c2cnccn2)C1 -3.27%
COCC(=O)Nc1ccc2c(c1)C(=O)N(C)C[C@@H](OC)[C@H](C)CN(C(=O)c1cccnc1)[C@H](C)CO2 5.23%
CO[C@@H]1CN(C)C(=O)c2cc(NS(C)(=O)=O)ccc2OC[C@H](C)N(C(=O)C2CC2)C[C@@H]1C 1.74%
O=C(CN1CCOCC1)N1CCCCN2[C@H](CO)[C@H](c3ccc(-c4ccccc4)cc3)[C@@H]2C1 -2.91%
COC(=O)C(CC#Cc1ccc2c(c1)[C@]1(C(=O)N2)[C@H](c2ccc(O)cc2)N2[C@H](c3ccccc3)[C@H](c3ccccc3)OC(=O)[C@H]2[C@@H]1C(=O)NC[C@H](O)c1ccccc1)C(=O)OC 5.09%
O=C(NC1CCCCC1)N1CC2(C1)[C@@H](c1ccccc1)[C@@H](CO)N2CC1CCOCC1 -5.9%
CN1c2ccc(Br)cc2[C@@H]2[C@@H](CCN2C(=O)Cc2ccccc2)[C@@H]1CO 0.309%
CCCNC(=O)N1C[C@H](O)COC[C@H]2O[C@@H](CC(=O)NCc3ccncn3)CC[C@@H]21 0.03%
O=C(Nc1c(C(=O)N2CCCCC2)cnn1-c1ccccc1)c1ccco1 0.316%
O=C(Cc1ccc([N+](=O)[O-])cc1)NCCS(=O)(=O)N1CCN(c2ccccc2)CC1 -5.2%
CCCC#Cc1ccc2c(c1)O[C@@H](CN(C)S(=O)(=O)c1cccc(OC)c1)[C@H](C)CN([C@@H](C)CO)S2(=O)=O 0.047%
CNC(=O)C[C@H]1CC[C@H]2[C@H](COc3ccc(NC(=O)c4cccc(F)c4)cc3C(=O)N2C)O1 -1.94% and 2.58%
CC(C)NC(=O)Nc1ccc2c(c1)CC(=O)N([C@H](C)CO)C[C@H](C)[C@H](CN(C)Cc1ccc3c(c1)OCO3)O2 4.37%
CCC(=O)N(C)C[C@H]1Oc2cc(C#CCC(C)C)ccc2S(=O)(=O)N([C@H](C)CO)C[C@H]1C 0.389%
CC1=C(C(=O)N(C)C)CC(CC(=O)NCCN2CCOCC2)C(=O)N1Cc1ccccc1 (stereo not given) -4.9%
CC(=O)N1[C@@H](CO)[C@@H](c2ccc(C3=CCCC3)cc2)C12CN(C(=O)C1CC1)C2 3.6%
COc1ccc(S(=O)(=O)N(C)C[C@@H]2OCCCC[C@H](C)Oc3ccc(NC(=O)NC(C)C)cc3C(=O)N([C@@H](C)CO)C[C@@H]2C)cc1 0.637%
Cc1ccc(S(=O)(=O)N2C[C@H](O)COC[C@H]3O[C@H](CC(=O)N[C@H]4CCN(Cc5ccccc5)C4)CC[C@@H]32)cc1 -1.53%
O=c1ccnc(Nc2ccc(Cl)cc2)[nH]1 -3.58%
O=C(C[C@H]1C=C[C@H](NC(=O)Cc2ccccn2)[C@@H](CO)O1)NCCc1ccccc1 6.76%
Cc1noc(C)c1/C=N/Nc1ccc2ccccc2n1 -4.8%
C[C@H]1CCCCO[C@@H](CN(C)C(=O)C2CCCCC2)[C@@H](C)CN([C@@H](C)CO)C(=O)c2cc(NS(=O)(=O)c3cccs3)ccc2O1 8.81%
O=C(NCCc1ccc(F)cc1)c1ccc(S(=O)(=O)N2CCCCC2)cc1 -0.792%
Cc1ccc(S(=O)(=O)N(C)C[C@@H]2OCCCC[C@@H](C)Oc3ccc(NS(=O)(=O)c4ccccc4)cc3C(=O)N([C@H](C)CO)C[C@@H]2C)cc1 15%
COc1ccccc1OCc1nnc(SCC(N)=O)n1-c1ccccc1 -0.045%
C[C@H](CO)N1C[C@H](C)[C@H](CN(C)Cc2ccc3c(c2)OCO3)OCCCC[C@H](C)Oc2ccc(NC(=O)c3ccccc3)cc2C1=O 3.6%
COc1ccccc1-c1cnc2c(c1)C(=O)N([C@@H](C)CO)C[C@@H](C)[C@H](CN(C)Cc1cccnc1)O2 0.854%
CC(C)NC(=O)Nc1ccc2c(c1)C(=O)N([C@H](C)CO)C[C@H](C)[C@@H](CN(C)C)OCCCC[C@H](C)O2 0.043%
CN1C(=O)c2cc(NS(=O)(=O)c3ccc(Cl)cc3)ccc2OC[C@@H]2O[C@H](CC(=O)O)CC[C@@H]21 -0.474%
